TDP43 rescue = inhibitors of TDP-43 toxicity in yeast; actives 1.8% (n = 410,000); Potency, µM (series often up to 46.1 µM), without a hit: at the top dose growth rescue (activation), actives largely listed as activators; TDP-43 expressing yeast growth rescue, BacTiter-Glo, 24 h; also: % of control where 0% means no effect; nearly all actives have a fitted effect of over 50% in size
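Yeast cells expressing TDP-43 under galactose induction are exposed to compounds for 24 hr at 30 deg C. BacTiter-Glo luminescence measures growth, so protective compounds score as activators.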
Abeta yeast res = A-beta toxicity reversal in yeast; AID 1347071; actives 0.063% (n = 410,000); Potency, µM (series often up to 46.1 µM), hits mostly activators; yeast expressing A-beta42, growth rescue, OD600, 48 h; response scale: 0% DMSO, 100% iron-clioquinol control; also: nearly all actives have a fitted effect of over 55% in size
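Yeast A-beta toxicity model in growth medium with pinned compounds, 48 h at 30 C; growth read as absorbance at 600 nm. Normalized to FeCl3/clioquinol equimolar mix (positive) and DMSO (negative).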
FUS yeast rescue = FUS proteinopathy suppression in yeast. S. cerevisiae FUS-expressing, growth rescue, OD600, 24 h. Potency, µM (highest dose often 76.6 µM), most hits filed as activators. actives 0.24% (n = 390,000). AID 1347120;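 also: plate controls were DMSO vehicle for no effect and reference control for full effect; nearly all actives have a fitted effect of over 55% in size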
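Toxicity suppression screen in FUS-yeast. Cells induced with 2% galactose, starting OD 0.005, treated 24hr at 30C with compounds at multiple final concentrations; growth by OD600.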
aSyn rescue = inhibitors of alpha-synuclein toxicity in yeast | Yeast expressing alpha-synuclein, growth rescue, BacTiter-Glo, 24 h | Potency, µM (doses to about 46.1 µM), for inactives: at the highest dose growth rescue (activation), most hits filed as activators | actives 0.14% (n = 370,000); also: % of control where 0% means no effect; nearly all actives have a fitted effect of over 65% in size
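Rescue of yeast growth: cells expressing toxic alpha-synuclein, induced in galactose at OD600 0.02, incubated with compound 24 h at 30 C. ATP luminescence quantified growth; inhibitors of toxicity appear as activators.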
Mito fusion yeast = mitochondrial division inhibition or fusion activation; S. cerevisiae fusion-defective mutant growth rescue, CellTiterGlo 48 h; Potency, µM (series often up to 46.1 µM), inactives show top-dose growth rescue (activation), actives largely listed as activators; actives 0.23% (n = 320,000); AID 485298; also: % of control where 0% means no effect; nearly all actives have a fitted effect of over 45% in size
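Growth-rescue viability read-out: after 48 h at the non-permissive 37C in glycerol/ethanol YPEG, yeast mitochondrial fusion mutants are measured by CellTiterGlo luminescence; compounds (23 nl pinned per well) restoring growth score as division inhibitors or fusion activators.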
The depositor's hits bear a star; [ ] = another dose, or the depositor's remark. Shown are actives, neighbours in structure and some others; about 2.2% of the full set was active somewhere. Calls follow the shape of the dose curve; as a rule, active = well fitted curve in the direction sought with a large enough effect; inconclusive = small, poorly fitted or top-dose-only effect, or another doubt; inactive = no such curve, though single readings can be large; an effect the other way counts as inactive or inconclusive. Potency is read from the fitted curve at half-maximal effect.

How did CC(C)CNC(=S)NC(=O)c1ccc(F)cc1 do in these assays?
TDP43 rescue: 14µM*; Abeta yeast res: inactive; aSyn rescue: -3%; Mito fusion yeast: -9%

How did Cc1ccc(-c2nc3cccnc3o2)cc1NC(=O)COc1ccc(C(C)(C)C)cc1 do in these assays?
TDP43 rescue: inconclusive; Abeta yeast res: inactive; FUS yeast rescue: 32µM*; aSyn rescue: -11%; Mito fusion yeast: inconclusive

Results for CCOC(=O)/C(=C\c1ccc(Cl)cc1)c1nc2sc(C)c(C)c2c(=O)[nH]1 ?
TDP43 rescue: 18µM*; Abeta yeast res: inactive; FUS yeast rescue: inactive; aSyn rescue: -54%; Mito fusion yeast: 1%

What do the screens show for `Cc1ccc(CN2CCCCC(NC(=O)Nc3ccccc3F)C2=O)cc1` (stereo not drawn)?
FUS yeast rescue: inactive

Results for Cc1ccc(CNS(=O)(=O)c2ccc(Cl)s2)cc1 ?
TDP43 rescue: 13µM*; Abeta yeast res: inactive; FUS yeast rescue: inactive; aSyn rescue: 9%

Results for CNC(=O)COc1ccccc1C(=O)Nc1ccccc1 ?
aSyn rescue: -3%

Results for CN1C(C(=O)Nc2ncccn2)=C(O)c2ccccc2S1(=O)=O ?
TDP43 rescue: -9%; Abeta yeast res: inactive; FUS yeast rescue: inactive; aSyn rescue: inconclusive; Mito fusion yeast: 20%

What do the screens show for `CCc1ccc(NC(=O)CCn2c(=O)c3cccn3c3ccccc32)cc1`?
TDP43 rescue: 13µM*; Abeta yeast res: inactive; FUS yeast rescue: inconclusive; aSyn rescue: -5%; Mito fusion yeast: 0%

What do the screens show for `Cc1cccc2cc3c(N)c(C#N)sc3nc12`?
TDP43 rescue: 3.2µM*; Abeta yeast res: inactive; FUS yeast rescue: inactive; aSyn rescue: inconclusive; Mito fusion yeast: 2%

Results for CCC1CCc2nc3sc(C(=O)Nc4cccc(F)c4)c(N)c3cc2C1 (stereo not drawn) ?
TDP43 rescue: 4%; Abeta yeast res: inactive; FUS yeast rescue: inactive

How did CCNC(=O)O/N=C1\CCCCC1c1ccc([N+](=O)[O-])cc1[N+](=O)[O-] (stereo not drawn) do in these assays?
TDP43 rescue: 14µM*; Abeta yeast res: inactive; FUS yeast rescue: inactive; aSyn rescue: -5%; Mito fusion yeast: -29%

Results for O=S(=O)(c1cccc2nsnc12)N1CCN(c2ccc(F)cc2)CC1 ?
TDP43 rescue: -14%[1.82 µM]; Abeta yeast res: inactive; FUS yeast rescue: inactive; aSyn rescue: -1%; Mito fusion yeast: -1%

What do the screens show for `COc1ccc(C(=O)CSc2nc3ccccc3n2CC(=O)NC(C)(C)C)cc1`?
TDP43 rescue: 0%; Abeta yeast res: inactive; FUS yeast rescue: inactive; aSyn rescue: 14µM*; Mito fusion yeast: 8%

Results for CNc1c(Cl)cc(C=O)cc1Cl ?
aSyn rescue: 1%

What do the screens show for `CN(C)c1ccc(C(=O)Oc2cc(O/N=[N+](\[O-])N(C)C)c([N+](=O)[O-])cc2[N+](=O)[O-])cc1`?
aSyn rescue: -73%

Results for Cc1ccc(C)c(CN2C(=O)c3ccccc3S(=O)(=O)c3ccc(C(=O)N4CCOCC4)cc32)c1 ?
TDP43 rescue: 9%; Abeta yeast res: inactive; FUS yeast rescue: 28µM*

Results for COc1cccc(/C=C/C(=O)c2cccc([N+](=O)[O-])c2)c1 ?
TDP43 rescue: 10%; Abeta yeast res: inactive; FUS yeast rescue: inactive; aSyn rescue: 18%; Mito fusion yeast: -3%

How did Nc1ccc(C#Cc2ccccc2)cc1 do in these assays?
TDP43 rescue: 14µM*; Abeta yeast res: inactive; FUS yeast rescue: inactive; aSyn rescue: 5%; Mito fusion yeast: 3%

How did CC(=O)C(=Cc1cn(-c2ccccc2)nc1-c1ccccc1)C(C)=O do in these assays?
TDP43 rescue: 14µM*; Abeta yeast res: inactive; FUS yeast rescue: inactive; aSyn rescue: 4%; Mito fusion yeast: 1%

How did O=C(CSCc1ccccc1Cl)N1CCN(c2ccc(F)cc2)CC1 do in these assays?
TDP43 rescue: 14µM*; Abeta yeast res: inactive; FUS yeast rescue: inactive

How did CCN(Cc1nc2ccccc2c(=O)[nH]1)C(=O)c1cccc(OCc2c(C)noc2C)c1 do in these assays?
TDP43 rescue: 15%; Abeta yeast res: inactive; FUS yeast rescue: inactive; aSyn rescue: -1%; Mito fusion yeast: 1%

How did O=C(O)c1ccc(N/N=C/c2ccc(-c3cccc(Cl)c3)o2)cc1 do in these assays?
TDP43 rescue: 18µM*; Abeta yeast res: inactive; FUS yeast rescue: inactive; aSyn rescue: -16%; Mito fusion yeast: -1%

What do the screens show for `Cc1ccc(Oc2c(C(F)(F)F)oc3cc(OCC(=O)NC4CCCCC4)ccc3c2=O)cc1`?
TDP43 rescue: 22%; Abeta yeast res: inactive; FUS yeast rescue: inactive

Results for Cc1ccccc1CNC(=O)c1ccc2c(c1)N(Cc1ccccc1)CCS2 ?
TDP43 rescue: -7%; Abeta yeast res: inactive; FUS yeast rescue: inactive

How did CC(=O)N1N=C(c2ccco2)CC1c1ccc(Br)cc1 (stereo not drawn) do in these assays?
TDP43 rescue: 20µM*; Abeta yeast res: inactive; FUS yeast rescue: inactive; aSyn rescue: 4%; Mito fusion yeast: 0%

How did O=C(CSc1nncc2ccccc12)N1CCOCC1 do in these assays?
TDP43 rescue: -16%; Abeta yeast res: inactive; FUS yeast rescue: inactive; aSyn rescue: 4%; Mito fusion yeast: 3%

Results for C=CC(=O)N1CCC[C@@H](n2nc(-c3ccc(Oc4ccccc4)cc3)c3c(N)ncnc32)C1 ?
aSyn rescue: -16%[92.2 µM]

What do the screens show for `CCCn1c(CN(Cc2ccccc2)Cc2ccccc2)nc2c1c(=O)n(C)c(=O)n2C`?
TDP43 rescue: inconclusive; Abeta yeast res: inactive; FUS yeast rescue: inactive; aSyn rescue: 1%; Mito fusion yeast: inconclusive

What do the screens show for `O=C(Cc1cccs1)Nc1ccc(F)c(F)c1`?
TDP43 rescue: inconclusive; Abeta yeast res: inactive; FUS yeast rescue: inactive; aSyn rescue: 13%; Mito fusion yeast: 1%

What do the screens show for `Fc1ccc(/C=N/n2c(C3CCCCC3)n[nH]c2=S)cc1`?
TDP43 rescue: inconclusive; Abeta yeast res: 13µM*; FUS yeast rescue: inactive; aSyn rescue: -11%; Mito fusion yeast: -3%

Results for O=C(NC(=S)NCCN1CCOCC1)c1ccc(F)cc1 ?
TDP43 rescue: -35%; Abeta yeast res: inactive; aSyn rescue: -9%; Mito fusion yeast: -7%

Results for CC(C)c1cnc2c(c1SCC(=O)Nc1ccccc1C(F)(F)F)c(=O)n(C)c(=O)n2C ?
TDP43 rescue: 19%; Abeta yeast res: inactive; FUS yeast rescue: inactive

Bioassay records (PubChem)
